Screens from PubChem.
LYPLA1 counter: LYPLA1 (human) inhibition in PME1 counter-screen; recombinant LYPLA1, FP-Rh probe fluorescence polarization; inhibition, % at 5.9 µM; O75608; 320,000 tested, 0.16% active;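 active means inhibition above the mean of all tested compounds plus 3 SD, set per campaign, cut at about 14% in these data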;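 further: inhibitors block serine hydrolase probe labeling of LYPLA1 so polarization falls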
Target sequence (O75608 whole entry, looked up): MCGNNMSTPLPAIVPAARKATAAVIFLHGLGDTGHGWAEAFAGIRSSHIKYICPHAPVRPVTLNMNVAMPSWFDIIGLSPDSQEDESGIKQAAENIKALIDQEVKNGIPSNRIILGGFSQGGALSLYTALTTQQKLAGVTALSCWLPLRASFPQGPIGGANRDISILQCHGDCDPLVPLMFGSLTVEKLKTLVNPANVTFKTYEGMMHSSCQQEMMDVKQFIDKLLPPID
LYPLA2 counter: blocks human lysophospholipase 2, a PME1 counter-screen | O95372 | recombinant LYPLA2, FP-Rh probe fluorescence polarization | inhibition, % at 5.9 µM | 320,000 tested, 0.38% active;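 active means inhibition above the screen-wide mean plus 3 SD, limit set per campaign, cut at about 26% in these data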
Target sequence (O95372 whole entry, looked up): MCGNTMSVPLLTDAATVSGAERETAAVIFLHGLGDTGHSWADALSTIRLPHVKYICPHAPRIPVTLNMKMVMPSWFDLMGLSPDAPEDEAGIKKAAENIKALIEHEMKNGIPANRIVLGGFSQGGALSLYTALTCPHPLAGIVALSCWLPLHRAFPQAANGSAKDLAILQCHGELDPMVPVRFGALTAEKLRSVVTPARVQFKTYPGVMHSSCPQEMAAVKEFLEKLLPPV
Fam108B inh: Fam108B inhibition, counter-screen for RBBP9 inhibitors. 300,000 tested, 0.33% active. inhibition, % at 9.51 µM. AID 1947. recombinant Fam108B, FP-Rh probe fluorescence polarization;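 active means inhibition above the screen mean inhibition plus 3 SD, computed separately per campaign, cut at about 18% in these data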;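 further: inhibitors lower polarization as less probe binds the enzyme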
PREPL inhibitor: inhibits the human prolyl oligopeptidase-like enzyme. recombinant PREPL, fluorescence polarization activity-based probe. 320,000 tested, 0.68% active. AID 2751. Q4J6C6. inhibition, % at 5.96 µM
PME-1 inh: blocks human protein phosphatase methylesterase 1. Q9Y570. recombinant PME-1, FP-Rh probe fluorescence polarization. inhibition, % at 5.9 µM. 320,000 tested, 0.53% active. AID 2130;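 active means inhibition above the campaign mean of all compounds plus 3 SD, cut at about 26% in these data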;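 further: competitive labeling of PME-1 active site by serine hydrolase directed probe; inhibitors block probe labeling so polarization falls and inhibition rises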
PREPL inh cf: confirmation of human PREPL enzyme inhibitors; inhibition, % at 5.96 µM; AID 2803; recombinant PREPL, fluorescence polarization activity probe; shares compounds with PREPL inhibitor; 2,000 tested, 67% active
Numbers stand for hits; – = inactive; · = not tested or not shown. In the library only some 1.3% were active in any assay of this set; here they are far more common. Unless noted, no stated cut-off is given here; in the data, active means inhibition above about 43%; inactive means the rest.

SMILES	LYPLA1 counter	LYPLA2 counter	Fam108B inh	PREPL inhibitor	PME-1 inh	PREPL inh cf
CC(=O)N1CCc2cc(S(=O)(=O)CCC(=O)N(C)Cc3ccco3)ccc21	–	–	–	–	–	·
O=C1c2c(O)ccc(O)c2C(=O)c2c(NCCNCCO)ccc(NCCNCCO)c21	–	–	–	101	–	98
CC1CCCCN1CC(=O)Nc1ccc2c(c1)OCO2 (configuration not stated)	–	–	·	–	–	·
CN(C)CCCNc1nc(N)c([N+](=O)[O-])c(NC2CCCCC2)n1	–	–	–	–	–	·
Cc1ccc(C(=O)OCC(=O)Nc2cc(S(=O)(=O)N3CCOCC3)ccc2C)cc1	–	–	–	–	–	·
OCC1CCCCN1CCNCc1cn[nH]c1-c1cccc2ccccc12 (configuration not stated)	–	–	–	43.8	–	–
CCN1CCN(Cc2nc3c(c(=O)n(C)c(=O)n3C)n2Cc2cccc3ccccc23)CC1	–	–	–	–	–	·
COc1ccc(CCNC(=O)c2cc3c(=O)n4ccccc4nc3n(CCCN3CCOCC3)c2=N)cc1	–	–	–	58.4	–	51.9
COc1ccccc1/C=C(/NC(=O)c1ccccc1)C(=O)NCCCn1ccnc1	–	–	–	–	–	·
C#CCOCCOCCOCCNc1nc(N2CCN(C(=O)[C@H]([C@@H](C)CC)n3cc([C@@H](N)Cc4ccc(O)cc4)nn3)CC2)nc(N2CCN(C(=O)[C@H](Cc3cc4ccccc4[nH]3)n3cc([C@@H](N)C(C)CC)nn3)CC2)n1 (some centres not stated)	–	–	–	53	–	48
COc1cc(O)c(C(CC(=O)N2CCN(c3ccccc3)CC2)c2ccc(N(C)C)cc2)c(OC)c1 (configuration not stated)	–	–	–	54	–	48
CN(C)CCCNc1cc(C(C)(C)C)nc2c(-c3ccc(Cl)cc3)cnn12	–	–	–	52	–	49
C#CCOCCOCCOCCNc1nc(N2CCN(C(=O)CCCCCCCCCCNC(=O)[C@H](CCCCN)n3cc(CCCC(=O)O)nn3)CC2)nc(N2CCN(C(=O)CCCCCCCCCCNC(=O)[C@H](CCCN=C(N)N)n3cc(C[C@@H](C)CC)nn3)CC2)n1	–	–	–	43.6	–	–
O=C(CCn1c(=O)oc2cc(Cl)ccc21)Nc1ccc(N2CCOCC2)cc1	–	–	–	49.3	–	49.0
Cc1ccccc1N1C(=O)CC(N(O)c2ccccc2)C1=O (configuration not stated)	–	–	–	–	–	·
O=C(CCCc1ccccc1)Nc1ccc2c(c1)OCCO2	–	–	–	–	–	·
COc1ccc(N2CCc3c(C)nc4c(OC)cc(OC)cc4c32)cc1	–	–	–	51.5	–	49.2
Cc1ccccc1Nc1c(-c2ccccn2)nc2ccccn12	–	–	–	–	–	·
O=C(COc1ccc(F)c(Cl)c1)Nc1ccc(N2CCOCC2)cc1	·	·	·	56.1	·	54.8
Cc1ccc2c(c1)c1c3n2CCCNC3CCC1 (configuration not stated)	–	–	–	44.6	–	43.5
Cc1cc(C(=O)COC(=O)c2ccc(Cl)c(S(N)(=O)=O)c2)c(C)n1CC1CCCO1 (configuration not stated)	–	–	–	–	–	·
COc1ccccc1C(C)NC(=O)CCNC(=O)c1ccc(Cl)cc1 (configuration not stated)	·	·	·	–	·	·
Nc1n[nH]c2cc(=O)n(-c3cccc(C(F)(F)F)c3)nc12	–	–	–	–	–	·
CCN(C(=O)CSc1nc(C)nc2sc3c(c12)CCC3)C1CCS(=O)(=O)C1 (configuration not stated)	·	·	·	53.9	·	–
CCN1C/C(=C/c2ccc(OC)c(O)c2)C(=O)/C(=C/c2ccc(OC)c(O)c2)C1	–	–	–	–	–	·
SMILES	LYPLA1 counter	LYPLA2 counter	Fam108B inh	PREPL inhibitor	PME-1 inh	PREPL inh cf
COc1cc(O)c(C(CC(=O)N2CCCC(C)C2)c2ccc(N(C)C)cc2)c(OC)c1 (configuration not stated)	–	–	–	–	–	·
NC(=S)NNc1cccc2cccnc12	–	–	–	62	–	–
COc1cccc(CNC(=O)CN(c2ccc(C(C)C)cc2)S(=O)(=O)c2c(C)noc2C)c1	–	–	–	–	–	·
Cc1ccc(/C=C2/SC(=S)N(c3ccc(S(=O)(=O)Nc4nccs4)cc3)C2=O)cc1	–	–	–	–	–	·
COC(=O)C1CCN(CCCOc2ccc(CN3CCN(c4ccc([N+](=O)[O-])cc4)CC3)cc2)CC1	–	–	–	52.2	–	44.0
CCc1nc(SCC(=O)Nc2nnc(CC(C)C)s2)n[nH]1	–	–	–	–	–	·
C#CCOCCOCCOCCNc1nc(N2CCN(C(=O)CCCCCCCCCCNC(=O)[C@H](CCCCN)n3cc(CCO)nn3)CC2)nc(N2CCN(C(=O)CCCCCCCCCCNC(=O)[C@H](CCCCN)n3cc(CCO)nn3)CC2)n1	–	–	–	57.6	–	46.7
Cc1cccn2c(=O)c3cc(C(=O)NCCc4ccccc4)c(=N)n(CCCn4ccnc4)c3nc12	–	–	–	66.3	–	57.6
C#CCOCCOCCOCCNc1nc(N2CCN(C(=O)CCCCCCCCCCNC(=O)[C@H](CO)n3cc(CCCSC)nn3)CC2)nc(N2CCN(C(=O)CCCCCCCCCCNC(=O)[C@H](CCCCN)n3cc(C[C@@H](C)CC)nn3)CC2)n1	–	–	–	–	–	·
COc1ccc(/C=C/c2nc3cc(-c4ccccc4)ccc3o2)cc1O	–	–	–	–	–	·
